From PubChem BioAssay
An excerpt weighted towards active compounds, which were near 1.5% of everything screened.
GCN5L2 inh: GCN5L2 (KAT2A) acetyltransferase inhibition; Q92830; Potency, µM (doses to about 58.9 µM), without a hit: at the top dose activity change, negative = inhibition, usual class: inhibitors; GCN5L2 HAT assay, ThioGlo1 CoA-SH fluorescence; AID 504327; 390,000 compounds, 0.21% hits; further: potency means the concentration at half of the fitted maximal effect
Target sequence (Q92830 whole entry, looked up): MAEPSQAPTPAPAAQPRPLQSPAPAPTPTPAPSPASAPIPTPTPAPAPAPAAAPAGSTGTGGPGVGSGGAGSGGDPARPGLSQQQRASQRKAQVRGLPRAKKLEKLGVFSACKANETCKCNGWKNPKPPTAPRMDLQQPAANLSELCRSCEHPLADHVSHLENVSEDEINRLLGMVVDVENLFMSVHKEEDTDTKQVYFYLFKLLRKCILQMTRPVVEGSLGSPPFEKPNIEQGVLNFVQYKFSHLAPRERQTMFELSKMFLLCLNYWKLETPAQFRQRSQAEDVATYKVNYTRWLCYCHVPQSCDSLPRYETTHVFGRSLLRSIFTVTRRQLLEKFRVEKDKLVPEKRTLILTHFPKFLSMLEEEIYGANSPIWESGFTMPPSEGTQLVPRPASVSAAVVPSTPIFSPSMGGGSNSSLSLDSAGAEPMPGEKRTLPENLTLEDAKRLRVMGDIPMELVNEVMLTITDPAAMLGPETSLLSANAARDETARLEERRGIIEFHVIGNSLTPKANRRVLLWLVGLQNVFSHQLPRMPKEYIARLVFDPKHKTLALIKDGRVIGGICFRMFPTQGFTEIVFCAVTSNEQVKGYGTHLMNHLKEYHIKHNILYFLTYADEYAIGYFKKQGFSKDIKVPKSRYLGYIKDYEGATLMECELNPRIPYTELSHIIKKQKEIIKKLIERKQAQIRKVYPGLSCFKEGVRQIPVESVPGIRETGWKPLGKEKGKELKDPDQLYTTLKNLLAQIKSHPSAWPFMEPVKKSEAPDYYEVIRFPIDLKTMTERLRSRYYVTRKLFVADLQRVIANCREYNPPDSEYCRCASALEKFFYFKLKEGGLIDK
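Titration-based screen in which CoA formation is detected via maleimide probe ThioGlo1 (50uM) turning fluorescent on thiol reaction; substrates H3(1-25) 75uM and acetyl-CoA 70uM, GCN5L2 20nM, 20 min incubation at room temperature.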
BLM inh: inhibitors of human Bloom syndrome helicase BLM | recombinant BLM DNA unwinding, fluorescence dequenching | P54132 | Potency, µM (doses to about 56.1 µM), inactives show at the highest dose activity change, negative = inhibition, most hits filed as inhibitors | AID 2528 | 350,000 compounds, 0.2% hits;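 further: potency means the concentration at half of the fitted maximal effect; plate controls were vehicle for no effect and no enzyme for full effect; nearly all actives have a fitted effect of over 35% in size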
APE1 inh: inhibitors of human APE1 endonuclease. 350,000 compounds, 0.35% hits. recombinant APE1, TAMRA/BHQ-2 abasic DNA cleavage fluorescence. Potency, µM (top dose mostly 65.8 µM), for inactives: at the top dose activity change, negative = inhibition, most hits filed as inhibitors;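 further: potency means the concentration at half of the fitted maximal effect; plate controls were vehicle for no effect and reference inhibitor for full effect; nearly all actives have a fitted effect of over 55% in size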
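Activity was derived from the fluorescence gain between first and third kinetic reads (60 s intervals, ex 525/em 598 nm) after 50 nM THF-abasic TAMRA/BHQ-2 duplex was added to 0.75 nM APE1 preincubated 15 min with compound.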
FEN1 inh: human FEN1 inhibition; Potency, µM (titrated, usually from 114 µM), inactives show at the highest dose activity change, negative = inhibition, actives largely listed as inhibitors; P39748; AID 588795; 390,000 compounds, 0.35% hits; Recombinant FEN1 flap cleavage, fluorescence, 15 min; further: potency means the concentration at half of the fitted maximal effect; nearly all actives have a fitted effect of over 65% in size
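Recombinant FEN1 (10 nM) was preincubated with pin-transferred compounds for 15 min at room temperature, then flap DNA substrate (50 nM final) was added. Plates were read at 0 and 15 min, and normalized concentration–response data were fitted to a four-parameter Hill equation.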
RECQ1 inh: RECQ1 (human) helicase inhibition. RECQ1 DNA unwinding, red fluorescence kinetic read. Potency, µM (top dose mostly 57.3 µM), for the others: top-dose activity, negative = inhibition, hits mostly inhibitors. AID 2549. 240,000 compounds, 0.54% hits. P46063;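 further: potency means the concentration at half of the fitted maximal effect; plate controls were vehicle for no effect and no enzyme for full effect; nearly all actives have a fitted effect of over 30% in size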
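50 nM RECQ1T1 preincubated 15 min with compound in Tris pH 8.0 buffer with MgCl2, DTT, Tween-20 and 2.5 ug/ml poly(dI-dC); started with 200 nM TAMRA/BHQ-2 forked duplex and 2 mM ATP. Unwinding read as fluorescence (525/598 nm), two reads 2 h apart.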
PI5P4K alpha inh: PI5P4K alpha (human) kinase inhibition; P48426; PI5P4Kalpha enzyme, ADP-Glo luminescence, 60 min; active compounds read low; max response, %; 330,000 compounds, 1.2% hits; active means max response of -50% or lower; inconclusive means between -30% and -50%; inactive means -30% or higher; further: value at the top dose of about 77 µM
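ADP-Glo luminescence end-point read after a 60 min room-temperature kinase reaction of PI5P4Kalpha plus substrate, initiated with ATP at 5 microM final. Buffer: 0.038 M HEPES pH 7.4, EGTA, 0.1% CHAPS, 5% DMSO.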
* marks the source's active call; other numbers are inactive results; ! = not confirmed by another sample; [ ] = remark or other dose. Unless noted, the call rests on the fitted dose curve; in most records, active means well fitted curve in the direction sought with a large enough effect; inconclusive means small, poorly fitted or top-dose-only effect, or another doubt; inactive means no such curve, though single readings can be large; an effect the other way counts as inactive or inconclusive. Unless noted, on the % scale 0 is the no-effect control and ±100 the full control effect.

COC(=O)N1C2=C(c3ccccc3[C@@H]1CC(=O)Nc1ccc3ccc4cccc5ccc1c3c45)[C@@H]1C(=O)N(c3ccccc3)C(=O)[C@@H]1[C@H](C)C2 was read as BLM inh -1.6%[12.4 µM], APE1 inh inconclusive and RECQ1 inh 9.3%[11.5 µM].
For CC(C)CNC(=O)C1Nc2ccccc2C2C=CCC12 (stereo not drawn) the results were FEN1 inh -19.9% and PI5P4K alpha inh inconclusive.
For CC(C)c1ccc(C2C3=C(CC(c4ccco4)CC3=O)Nc3nc(C(F)(F)F)nn32)cc1 (stereo not drawn) the results were FEN1 inh 17.5%.
CCCCN(C(=O)c1cccc(-n2cccc2)c1)c1c(N)n(Cc2ccccc2)c(=O)[nH]c1=O was read as GCN5L2 inh -18.9% and APE1 inh 2.67µM*.
Screening CC1(C(=O)NC2CCCC2)CCC(=O)N1CCc1c[nH]c2ccccc12 (stereo not drawn) returned PI5P4K alpha inh 0.2.
`CC1Cc2cc(/C=C3/SC(=S)NC3=O)ccc2O1` (stereo not drawn) gave GCN5L2 inh -19.9%, BLM inh -6.6%, APE1 inh 2.2%, FEN1 inh -13.1%, RECQ1 inh inactive and PI5P4K alpha inh -94.5*.
`COc1cc([C@H]2c3cc4c(cc3[C@@H](O[C@H]3O[C@H]5CO[C@@H](C)O[C@H]5[C@@H](O)[C@@H]3O)[C@@H]3COC(=O)[C@H]23)OCO4)cc(OC)c1O` gave GCN5L2 inh 0.7%, BLM inh 0.7% and RECQ1 inh -2.3%[25.9 µM].
`COc1ccc(-c2nc3c(c4c2C[C@H](c2ccccc2)OC4)CN(S(=O)(=O)c2ccc4c(c2)OCCN4C)CC3)c(C)c1` gave BLM inh 2.4%[12.4 µM], APE1 inh -2.9%[12.4 µM] and RECQ1 inh inactive[11.5 µM].
For Cc1cc(C)c2c(n1)NCCC2 the results were FEN1 inh 10.5%.
`CCN(CCCNC(=O)c1ccc(Sc2ccc(Cl)cc2)c(NC(C)=O)c1)c1ccccc1` gave GCN5L2 inh -2.4%, BLM inh -10.9% and FEN1 inh 12.5%.
For COc1cc(-c2cc(-c3ccc(O)cc3)nc(N)c2C#N)ccc1O the results were GCN5L2 inh 7.1%, BLM inh 4.1%, APE1 inh 9.5%, FEN1 inh inconclusive, RECQ1 inh -0.4% and PI5P4K alpha inh -50.7*.
`Oc1c(CN2CCc3ccccc3C2)cc(Cl)c2cccnc12` gave GCN5L2 inh -9.3%, BLM inh -1.2%, APE1 inh 8.8%, FEN1 inh 39.8µM*, RECQ1 inh 4.9% and PI5P4K alpha inh -15.5.
Cc1cc(C)c(S(=O)(=O)NCCc2sc3nc(-c4ccc(F)cc4)nn3c2C)c(C)c1 was read as GCN5L2 inh -10.0%, BLM inh -6.5% and FEN1 inh inconclusive.
For COc1ccc(C(=O)Nc2ccnn2C2CCN(Cc3ccc4nonc4c3)CC2)cc1 the results were GCN5L2 inh -0.7%, BLM inh -7.6%, APE1 inh 5.32µM*, FEN1 inh 7.8% and PI5P4K alpha inh -3.2.
Screening CCCCCCCCNCCS(=O)(=O)NN1CCOCC1 returned GCN5L2 inh -22.2%, APE1 inh -6.7%, FEN1 inh -12.8% and PI5P4K alpha inh -68.6*.
For Cc1cc(C)c2nc(N3C(=O)C(O)=C(C(=O)c4ccco4)C3c3cccc(O)c3)sc2c1 (stereo not drawn) the results were GCN5L2 inh inconclusive, APE1 inh -16.5%, FEN1 inh -30.7% and PI5P4K alpha inh -60.5*.
`COc1cccc(CNC(=O)Cn2ncc3c4ccccc4n(C)c3c2=O)c1` gave GCN5L2 inh -5.0%, BLM inh -6.1% and FEN1 inh 15.7%.
`Cc1ccc(C2CC(c3ccc(NS(C)(=O)=O)cc3)=NN2C(=O)c2ccco2)cc1` (stereo not drawn) gave GCN5L2 inh -4.9%, BLM inh -3.8%, APE1 inh inconclusive, FEN1 inh 1.6%, RECQ1 inh -3.4% and PI5P4K alpha inh -27.1.
